Source: PubChem BioAssay AID1159580 (chemical genetic matrix, 2015)
The whole screen tested about 5,500 compounds, of which about 2,000 (36%) were called active. Another 18% or so got no clear call; they are omitted. No stated cut-off is given here; in the data, active means normalized growth mostly below about 0.91 (no sharp cut-off); inconclusive means no clear call, values can overlap the other calls; inactive means mostly above about 0.92. The list shows a part of the results.

Experiment: chemical genetic growth profiling, strain panel (AID 1159580);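 further: tested at 20 µM; growth read once vehicle control cultures reached saturation at 30 °C; 1 = growth at the plate median or of vehicle wells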
Details: S. cerevisiae deletion strains, growth OD

Measured: normalized growth

COc1cc(C(=O)NCCCCCC(=O)O)cc(OC)c1OC
inactive: locus YAL021C, strain ccr4, stronger effect = lower value 0.976 | locus YAL026C, strain drs2, stronger effect = lower value 0.981 | locus YAL030W, strain snc1, stronger effect = lower value 0.959 | locus YBL061C, strain skt5, stronger effect = lower value 0.973 | locus YBR009C, strain hhf1, stronger effect = lower value 0.977 | locus YBR023C, strain chs3, stronger effect = lower value 0.986 | locus YBR171W, strain sec66, stronger effect = lower value 0.97 | locus YBR231C, strain swc5, stronger effect = lower value 0.978 | locus YBR279W, strain paf1, stronger effect = lower value 0.979 | locus YCL011C, strain gbp2, stronger effect = lower value 0.977 | locus YCL016C, strain dcc1, stronger effect = lower value 0.982 | locus YCL061C, strain MRC1, stronger effect = lower value 0.995 | locus YCL069W, strain vba3, stronger effect = lower value 0.984 | locus YCR088W, strain abp1, stronger effect = lower value 0.986 | locus YDL005C, strain med2, stronger effect = lower value 0.973 | locus YDL040C, strain nat1, stronger effect = lower value 0.981 | locus YDR001C, strain nth1, stronger effect = lower value 0.969 | locus YDR069C, strain doa4, stronger effect = lower value 0.973 | locus YDR137W, strain rgp1, stronger effect = lower value 0.975 | locus YDR159W, strain sac3, stronger effect = lower value 0.966 | locus YDR195W, strain ref2 0.966 | locus YDR297W, strain sur2, stronger effect = lower value 0.962 | locus YDR334W, strain swr1, stronger effect = lower value 0.935 | locus YDR335W, strain msn5, stronger effect = lower value 0.975 | locus YDR392W, strain spt3, stronger effect = lower value 0.983 | locus YEL003W, strain gim4, stronger effect = lower value 0.98 | locus YEL037C, strain rad23, stronger effect = lower value 0.985 | locus YEL061C, strain CIN8 (second series), stronger effect = lower value 0.974 | locus YER015W, strain faa2, stronger effect = lower value 0.972 | locus YER016W, strain bim1, stronger effect = lower value 0.981 | locus YER111C, strain swi4, stronger effect = lower value 0.979 | locus YER155C, strain BEM2 (second series), stronger effect = lower value 0.969 | locus YFR010W, strain ubp6, stronger effect = lower value 0.966 | locus YGL167C, strain pmr1, stronger effect = lower value 0.986 | locus YGL173C, strain kem1, stronger effect = lower value 0.959 | locus YGL227W, strain vid30, stronger effect = lower value 0.976 | locus YGL240W, strain doc1, stronger effect = lower value 0.972 | locus YGL253W, strain hxk2, stronger effect = lower value 0.986 | locus YHR013C, strain ard1, stronger effect = lower value 0.973 | locus YHR027C, strain rpn1, stronger effect = lower value 0.964 | locus YHR030C, strain SLT2, stronger effect = lower value 0.972 | locus YHR079C, strain IRE1, stronger effect = lower value 0.974 | locus YHR142W, strain chs7, stronger effect = lower value 0.981 | locus YJL092W, strain hpr5, stronger effect = lower value 0.994 | locus YJL095W, strain BCK1 (second series), stronger effect = lower value 0.977 | locus YJL095W, strain BCK1, stronger effect = lower value 1.02 | locus YJL115W, strain asf1, stronger effect = lower value 0.975 | locus YJL129C, strain trk1, stronger effect = lower value 0.999 | locus YJL154C, strain vps35, stronger effect = lower value 0.97 | locus YJL164C, strain tpk1, stronger effect = lower value 0.998 | locus YJL166W, strain qcr8, stronger effect = lower value 0.974 | locus YJL187C, strain SWE1, stronger effect = lower value 0.983 | locus YJR066W, strain TOR1, stronger effect = lower value 0.923 | locus YKL160W, strain elf1, stronger effect = lower value 0.992 | locus YKR026C, strain gcn3, stronger effect = lower value 0.993 | locus YKR091W, strain srl3, stronger effect = lower value 0.984 | locus YLL001W, strain dnm1, stronger effect = lower value 0.998 | locus YLL026W, stronger effect = lower value 0.964 | locus YLL041C, strain sdh2, stronger effect = lower value 0.981 | locus YLR027C, strain aat2, stronger effect = lower value 0.977 | locus YLR113W, strain HOG1, stronger effect = lower value 1.01 | locus YLR221C, strain rsa3, stronger effect = lower value 0.991 | locus YLR258W, strain gsy2, stronger effect = lower value 0.987 | locus YLR262C, strain YPT6 (second series), stronger effect = lower value 0.962 | locus YLR320W, strain mms22, stronger effect = lower value 0.985 | locus YLR342W, strain FKS1, stronger effect = lower value 0.985 | locus YLR357W, strain rsc2, stronger effect = lower value 1.01 | locus YLR370C, strain arc18, stronger effect = lower value 0.973 | locus YLR384C, strain iki3, stronger effect = lower value 0.975 | locus YML120C, strain ndi1, stronger effect = lower value 0.987 | locus YMR058W, strain fet3, stronger effect = lower value 0.974 | locus YMR125W, strain sto1, stronger effect = lower value 0.979 | locus YMR129W, stronger effect = lower value 0.995 | locus YMR205C, strain PFK2, stronger effect = lower value 0.968 | locus YMR231W, strain pep5, stronger effect = lower value 0.991 | locus YNL071W, strain lat1, stronger effect = lower value 0.985 | locus YNL183C, strain NPR1, stronger effect = lower value 0.935 | locus YNL209W, strain ssb2, stronger effect = lower value 0.977 | locus YNL248C, strain rpa49, stronger effect = lower value 0.986 | locus YNL322C, strain KRE1 (second series), stronger effect = lower value 0.966 | locus YNR049C, strain mso1, stronger effect = lower value 0.976 | locus YOR001W, strain rrp6, stronger effect = lower value 0.977 | locus YOR070C, strain gyp1, stronger effect = lower value 0.978 | locus YOR080W, strain dia2, stronger effect = lower value 0.974 | locus YOR083W, strain WHI5, stronger effect = lower value 0.98 | locus YOR106W, strain vam3, stronger effect = lower value 0.979 | locus YOR231W, strain MKK1, stronger effect = lower value 0.99 | locus YOR265W, strain rbl2, stronger effect = lower value 0.973 | locus YOR270C, strain vph1, stronger effect = lower value 0.996 | locus YOR290C, strain snf2, stronger effect = lower value 0.976 | locus YPL051W, strain arl3, stronger effect = lower value 0.988 | locus YPL078C, strain atp4, stronger effect = lower value 0.98 | locus YPL106C, strain sse1, stronger effect = lower value 0.916 | locus YPL240C, strain hsp82, stronger effect = lower value 0.982 | locus YPL256C, strain CLN2, stronger effect = lower value 0.93
